26 compounds from PubChem BioAssay (EPA / NIEHS) can be followed below.

Results filed as inconclusive are left out. A structure can be active in one record and inactive in another. Calls of active or inactive are those of the source. How the source made its calls, unless noted: active means hit-call score of the fitted dose curve at least 0.9, where 1 is the maximum; inactive means score below 0.9.

One may read the AC50 as the concentration giving half of the maximal activity seen.

The first assay is described as follows: CCTE_Harrill_HTTr_Viability_MCF7: CCTE's 6-hour Cell Viability Assessment for the High-Throughput Transcriptomics (HTTr) Platform, in MCF-7 cells cultured in DMEM + 10% fetal bovine serum, Harrill Lab (AID 2284010). In a few lines: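 MCF-7 cells in DMEM + 10% FBS, 384-well, exposed 6 h to an eight-point dilution series. Membrane integrity scored by high-content imaging of propidium iodide exclusion; bidirectional fit versus DMSO.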
For the compound `O=P(OC(CCl)CCl)(OC(CCl)CCl)OC(CCl)CCl`, the result was inactive.

Take `O=C1OC(=O)C2C3C=CC(C3)C12` (stereo unspecified): the outcome was inactive.

For the compound `NC(=O)NO`, the outcome was inactive.

Turning to `CC(C)=CCCC(C)=CC=O`, the outcome was inactive.

As for `CCCCCCCCCCCCc1ccccc1`, the outcome was inactive.

Take `CCOCCOCCOCCO`: the result was inactive.

On to `Cn1c(=O)c2c(ncn2C)n(C)c1=O`, for which the result was inactive.

Regarding `CC(C)CCO`, the result was inactive.

As for `C=CC(=C)CCC=C(C)C`, the outcome was inactive.

`CC(C)=CCCC(C)CCO` (stereo unspecified): the outcome was inactive.

For the compound `CC(C)(O)c1coc(S(=O)(=O)NC(=O)Nc2c3c(cc4c2CCC4)CCC3)c1`, the outcome was inactive.

Regarding `CC(C)=CCC/C(C)=C/CO`, the result was inactive.

Turning to `CC1(C)C(=O)N(Br)C(=O)N1Br`, the outcome was inactive.

`CC1=CC(=O)CC(C)(C)C1`: the result was inactive.

In the case of `CC(O)CN(CCN(CC(C)O)CC(C)O)CC(C)O` (stereo unspecified), the outcome was inactive.

`CC(C)=CCC/C(C)=C\CO`: the outcome was inactive.

For `Cn1cnc([N+](=O)[O-])c1Sc1ncnc2nc[nH]c12`, the result was inactive.

Turning to `CN(C)c1ccc(N=NS(=O)(=O)O)cc1`, the outcome was inactive.

Regarding `Nc1nc2ncc(CNc3ccc(C(=O)N[C@@H](CCC(=O)O)C(=O)O)cc3)nc2c(=O)[nH]1`, the result was inactive.

For the compound `Nc1ccc(Nc2ccccc2)cc1`, the outcome was inactive.

Consider `CCNc1ccccc1`, for which the result was inactive.

For `CNCc1ccc(NC(=O)c2c[nH]c3c2C(=O)CCC3)cc1`, the outcome was inactive.

For the compound `COC(=O)c1ccccc1O`, the result was inactive.

As for `O=c1[nH]c2ccc(S(=O)CCN3CCC(Cc4ccc(F)cc4)CC3)cc2o1` (stereo unspecified), the result was inactive.

Regarding `Clc1nc(Cl)c(Cl)c(Cl)c1Cl`, the outcome was inactive.

A further assay in a line: CCTE_Harrill_HTTr_CellCount_MCF7: CCTE's Cell Proliferation Assessment for the High-Throughput Transcriptomics (HTTr) Platform, Harrill Lab (AID 2284012; active means hit-call score of the fitted dose curve at least 0.9, where 1 is the maximum;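 further: cells exposed to compound for six hours; intended direction is loss of nuclei count meaning fewer cells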). The essentials:
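MCF7 cells exposed 6 hours to an eight-point dilution series; Hoechst-stained nuclei counted by high-content imaging. Bidirectional curve fitting against DMSO baseline.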
On to `O=P(OC(CCl)CCl)(OC(CCl)CCl)OC(CCl)CCl`, for which the call was inactive.

For the compound `O=C1OC(=O)C2C3C=CC(C3)C12` (stereo unspecified), the outcome was inactive.

With `NC(=O)NO`, the compound was classed as inactive.

For `CCOCCOCCOCCO`, the result was inactive.

As to `Cn1c(=O)c2c(ncn2C)n(C)c1=O`, the compound was classed as inactive.

Take `C=CC(=C)CCC=C(C)C`: the compound was classed as inactive.

Regarding `CC(C)=CCCC(C)CCO` (stereo unspecified), the call was inactive.

`CC(C)(O)c1coc(S(=O)(=O)NC(=O)Nc2c3c(cc4c2CCC4)CCC3)c1`: the call was inactive.

Regarding `CC(C)=CCC/C(C)=C/CO`, the result was inactive.

`CC1(C)C(=O)N(Br)C(=O)N1Br`: the compound was called inactive.

Consider `CC1=CC(=O)CC(C)(C)C1`, for which the call was inactive.

Turning to `CC(O)CN(CCN(CC(C)O)CC(C)O)CC(C)O` (stereo unspecified), the call was inactive.

Consider `CC(C)=CCC/C(C)=C\CO`, for which the call was inactive.

`Cn1cnc([N+](=O)[O-])c1Sc1ncnc2nc[nH]c12`: the compound was called inactive.

As to `CN(C)c1ccc(N=NS(=O)(=O)O)cc1`, the call was inactive.

With `Nc1nc2ncc(CNc3ccc(C(=O)N[C@@H](CCC(=O)O)C(=O)O)cc3)nc2c(=O)[nH]1`, the compound was classed as inactive.

In the case of `Nc1ccc(Nc2ccccc2)cc1`, the compound was called inactive.

As for `CCNc1ccccc1`, the outcome was inactive.

For `COC(=O)c1ccccc1O`, the compound was classed as inactive.

For the compound `Clc1nc(Cl)c(Cl)c(Cl)c1Cl`, the result was inactive.

The nature of another assay: CCTE_Shafer_MEA_acute_burst_number: CCTE's Neural Acute Assay for Single-Electrode Bursts, Shafer Lab (AID 2284013). In a few lines:
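Primary rat cortical neurons on 16-electrode MEA wells, treated on DIV 13 or 15 with compound at 0.03-40 uM. Single-electrode burst count from 40-min recordings at 37 C before and after exposure; percent change from baseline per well, DMSO negative control.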
For `O=P(OC(CCl)CCl)(OC(CCl)CCl)OC(CCl)CCl`, the call was inactive.

As for `CC(C)=CCCC(C)=CC=O`, the outcome was inactive.

For the compound `CCCCCCCCCCCCc1ccccc1`, the compound was called inactive.

For `Cn1c(=O)c2c(ncn2C)n(C)c1=O`, the result was inactive.

Take `CCC(C)(C)C(=O)O[C@H]1C[C@@H](C)C=C2C=C[C@H](C)[C@H](CC[C@@H]3C[C@@H](O)CC(=O)O3)[C@H]21`: the compound was called inactive.

Regarding `Cn1cnc([N+](=O)[O-])c1Sc1ncnc2nc[nH]c12`, the outcome was inactive.

A further assay can be described thus: CCTE_Shafer_MEA_acute_burst_duration_mean: CCTE's Neural Acute Assay for Mean Burst Duration, Shafer Lab (AID 2284014).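 Further: hits are decreases in mean burst duration relative to DMSO controls.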 In a few lines: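 Rat primary cortical neurons on 48-well MEA, treated at DIV 13 or 15 with 0.03-40 uM in at least 3 wells. Value is percent change in mean burst duration, comparing 40 min recordings at 37 C before and during exposure.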
With `O=P(OC(CCl)CCl)(OC(CCl)CCl)OC(CCl)CCl`, the compound was called inactive.

For `CC(C)=CCCC(C)=CC=O`, the compound was classed as inactive.

On to `CCCCCCCCCCCCc1ccccc1`, for which the result was inactive.

For the compound `Cn1c(=O)c2c(ncn2C)n(C)c1=O`, the AC50 was 30.8 µM (active).

Consider `CCC(C)(C)C(=O)O[C@H]1C[C@@H](C)C=C2C=C[C@H](C)[C@H](CC[C@@H]3C[C@@H](O)CC(=O)O3)[C@H]21`, for which the call was inactive.

For the compound `Cn1cnc([N+](=O)[O-])c1Sc1ncnc2nc[nH]c12`, the call was inactive.

A short description of another assay: CCTE_Shafer_MEA_acute_per_burst_spike_number_mean: CCTE's Neural Acute Assay for Average Number of Spikes Per Burst, Shafer Lab (AID 2284015).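 Further: hits are decreases in mean spikes per burst versus baseline.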 The essentials: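 Rat primary cortical neurons on 48-well MEAs (DIV 13 or 15) were treated with 0.03-40 uM compound at 37 C. Mean spikes per burst over 40 min were recorded before and after exposure and expressed as percent change from baseline, relative to DMSO.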
For the compound `O=P(OC(CCl)CCl)(OC(CCl)CCl)OC(CCl)CCl`, the compound was called inactive.

Consider `CC(C)=CCCC(C)=CC=O`, for which the result was inactive.

Take `CCCCCCCCCCCCc1ccccc1`: the outcome was inactive.

In the case of `Cn1c(=O)c2c(ncn2C)n(C)c1=O`, the AC50 was 31.8 µM (active).

For `CCC(C)(C)C(=O)O[C@H]1C[C@@H](C)C=C2C=C[C@H](C)[C@H](CC[C@@H]3C[C@@H](O)CC(=O)O3)[C@H]21`, the outcome was inactive.

With `Cn1cnc([N+](=O)[O-])c1Sc1ncnc2nc[nH]c12`, the compound was called inactive.

A short description of a further assay: CCTE_Shafer_MEA_acute_interburst_interval_mean: CCTE's Neural Acute Assay for Mean Interburst Interval, Shafer Lab (AID 2284016).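 Further: percent change of mean interburst interval versus each well's own pre-dose baseline; curves fitted for decrease in interburst interval relative to DMSO.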 The essentials:
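Rat primary cortical neurons on 48-well MEAs at DIV 13 or 15 were exposed acutely to 0.03-40 uM. Spikes detected at 8x rms noise, 37 C. Mean interburst interval from 40 min recordings expressed as percent change from 40 min pre-treatment baseline.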
In the case of `O=P(OC(CCl)CCl)(OC(CCl)CCl)OC(CCl)CCl`, the AC50 was 24 µM (active) and the compound was called inactive.

For `CC(C)=CCCC(C)=CC=O`, the compound was classed as inactive.

For the compound `Cn1c(=O)c2c(ncn2C)n(C)c1=O`, the compound was classed as inactive.

In the case of `CCC(C)(C)C(=O)O[C@H]1C[C@@H](C)C=C2C=C[C@H](C)[C@H](CC[C@@H]3C[C@@H](O)CC(=O)O3)[C@H]21`, the compound was classed as inactive.

In the case of `Cn1cnc([N+](=O)[O-])c1Sc1ncnc2nc[nH]c12`, the compound was classed as inactive.

A short description of the next assay: CCTE_Shafer_MEA_acute_burst_percentage_mean: CCTE's Neural Acute Assay for Percentage of Spikes in a Burst, Shafer Lab (AID 2284017).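 On AC50: curve fitted for loss of signal so potency reflects decreased burst percentage.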 In a few lines:
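Primary rat cortical neurons on 48-well MEA plates, treated on DIV 13 or 15 at 0.03-40 uM. Spikes detected at 8x rms noise at 37C; percent change from 40-min baseline to 40-min post-dose recording, fitted versus DMSO.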
As for `O=P(OC(CCl)CCl)(OC(CCl)CCl)OC(CCl)CCl`, the AC50 was 23.1 µM (active) and the compound was called inactive.

On to `CC(C)=CCCC(C)=CC=O`, for which the outcome was inactive.

Turning to `CCCCCCCCCCCCc1ccccc1`, the compound was classed as inactive.

As to `Cn1c(=O)c2c(ncn2C)n(C)c1=O`, the compound was classed as inactive.

With `CCC(C)(C)C(=O)O[C@H]1C[C@@H](C)C=C2C=C[C@H](C)[C@H](CC[C@@H]3C[C@@H](O)CC(=O)O3)[C@H]21`, the result was inactive.

Turning to `Cn1cnc([N+](=O)[O-])c1Sc1ncnc2nc[nH]c12`, the outcome was inactive.
